# Measurements reported in PubChem BioAssay.
# Active and inactive are the calls of the source.
# Assays:
# Albumin (Bos taurus) = Albumin (Bos taurus) (UniProt P02769); test: bovine serum albumin binders on microarray, profiling panel, artefact control for SMM control protein annotation, biochemical, small-molecule microarray, Alexa647 label, 635/667 nm fluorescence (AID 1118); settings: BSA-A647 binding, fluorescence 635 nm, higher = more signal;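 note: score merges 667 nm emission intensity and signal-to-noise per printed compound spot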
# Albumin (Bos taurus), sequence (P02769 whole entry, looked up): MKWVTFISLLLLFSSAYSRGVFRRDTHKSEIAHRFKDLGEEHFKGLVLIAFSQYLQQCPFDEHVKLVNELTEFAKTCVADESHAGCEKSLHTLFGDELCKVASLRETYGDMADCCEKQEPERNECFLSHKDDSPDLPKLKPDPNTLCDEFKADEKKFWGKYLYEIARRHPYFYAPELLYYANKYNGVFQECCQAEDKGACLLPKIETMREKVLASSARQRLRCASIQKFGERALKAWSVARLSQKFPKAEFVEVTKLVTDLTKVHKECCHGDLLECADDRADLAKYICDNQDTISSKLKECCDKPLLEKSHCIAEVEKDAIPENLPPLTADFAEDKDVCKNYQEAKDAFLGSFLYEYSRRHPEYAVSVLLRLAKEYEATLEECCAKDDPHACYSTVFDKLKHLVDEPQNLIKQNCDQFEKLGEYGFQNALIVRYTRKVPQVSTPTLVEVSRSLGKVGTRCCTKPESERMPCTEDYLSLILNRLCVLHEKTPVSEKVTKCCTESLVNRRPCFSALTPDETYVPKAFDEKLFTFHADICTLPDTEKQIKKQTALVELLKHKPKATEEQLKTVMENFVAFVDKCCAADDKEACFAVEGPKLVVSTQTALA
# [1] = small-molecule microarray binders of probe aXIP, primary screen, biochemical, NeuroSMM set, 635/667 nm fluorescence (AID 1119); settings: higher = more signal, called active from +8 up or from −8 down;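 note: probe is the protein aXip251-270 applied at 1 µg/mL to compound-printed slides; binding of probe to printed compounds measured as 667 nm fluorescence plus signal to noise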
# [2] = small-molecule binders of probe aNOTCH3, primary screen, biochemical, small-molecule microarray, 635/667 nm fluorescence (AID 1120); settings: higher = more signal;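 note: probe is a biotin-tagged antibody raised against NOTCH3 rather than NOTCH3 protein; score merges spot fluorescence near 667 nm with spot signal to noise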
# [3] = small-molecule binders of probe aNOTCH2, primary screen, biochemical, small-molecule microarray, 635/667 nm fluorescence (AID 1121); settings: higher = more signal;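 note: score merges feature fluorescence read at 667 nm with its signal to noise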
# [4] = target: Carbonic anhydrase 2 (Homo sapiens) (UniProt P00918); test: CAII small-molecule binders, profiling panel, biochemical, small-molecule microarray, Alexa647-labelled CAII (AID 1122); settings: CAII-A647 binding fluorescence, higher = more signal
# [5] = COS7 lysate on small-molecule microarray, probe aHis, 635 nm (AID 1123); settings: COS7 cell lysate, fluorescence, higher = more signal;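 note: z-score combines 667nm fluorescence intensity with signal-to-noise per printed compound spot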
# [6] = compound binding in COS7 lysate, probe aLAP1, primary screen, cell lysate, small-molecule microarray (AID 1124); settings: probe aLAP1, fluorescence, higher = more signal;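 note: lysate comes from COS7 cells expressing LAP1 and is applied at 0.3 µg/mL; score merges spot fluorescence near 667 nm with signal-to-noise over triplicate slides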
# Sam68 (KHDRBS1) = test: Sam68 small-molecule binders, primary screen, biochemical, small-molecule microarray, 635 nm fluorescence (AID 1125); settings: small-molecule microarray binding, higher = more signal;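 note: score merges 667 nm channel intensity with signal to noise over triplicate slides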
# [7] = test system: Chordin-like protein 2 (CHRDL2); test: CHRDL2 small-molecule binders, primary screen, biochemical, small-molecule microarray, 635 nm fluorescence (AID 1126); settings: small-molecule microarray binding, fluorescence 635 nm; higher = more signal;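 note: printed compound slides probed with Chrdl2 protein at 4 µg/mL for 1 h at 4 C; score merges 667 nm emission intensity with signal to noise over three replicate slides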
# [8] = target: Concanavalin-A (Canavalia ensiformis) (UniProt P02866); test: ConA small-molecule binders, primary screen, artefact control for SMM control protein annotation, biochemical, small-molecule microarray, Alexa647 label, 635 nm (AID 1127); settings: ConA-A647 binding fluorescence, higher = more signal;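 note: z combines 667 nm emission intensity with signal-to-noise across three replicate slides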
# Concanavalin-A (Canavalia ensiformis), sequence (P02866 whole entry, looked up): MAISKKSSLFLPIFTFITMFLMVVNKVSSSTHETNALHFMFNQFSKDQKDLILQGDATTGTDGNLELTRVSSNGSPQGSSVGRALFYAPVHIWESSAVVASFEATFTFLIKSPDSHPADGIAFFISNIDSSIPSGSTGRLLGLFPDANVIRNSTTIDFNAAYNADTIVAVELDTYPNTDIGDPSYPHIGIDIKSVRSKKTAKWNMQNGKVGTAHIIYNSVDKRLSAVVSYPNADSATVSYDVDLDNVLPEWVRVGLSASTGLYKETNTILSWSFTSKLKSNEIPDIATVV
Compound,composite z-score (Albumin (Bos taurus)),composite Z-score [1],composite z-score [2],composite z-score [3],composite z-score [4],composite z-score [5],composite z-score [6],composite z-score (Sam68 (KHDRBS1)),composite z-score [7],composite z-score [8]
O=C1[C@H]2[C@H]3[C@H](O)[C@H](O)CC(=NOCc4ccccc4)[C@H]3CC[C@H]2C(=O)N1C[C@@H]1CCCO1,0.5,0.324 (inactive),0.132,-0.12,0.432,0.469,0.491,0.232,0.312,0.652
C=CCOC(=O)[C@H]1[C@@H]2C(=O)O[C@@H](c3ccccc3)[C@@H](c3ccccc3)N2[C@@H](c2ccc(OCCOC(=O)[C@H]3C[C@H]4C(=O)N[C@@H](Cc5ccccc5)C(=O)N4[C@H]3c3ccc(O)cc3)cc2)[C@]12C(=O)Nc1ccccc12,-0.757,0.89 (inactive),-0.0932,-0.131,0.553,1.71,0.832,1.31,1.38,1.16
O=C1[C@H]2[C@H]3[C@H](O)[C@H](O)CC(=NOCc4ccccc4)[C@H]3CC[C@H]2C(=O)N1c1cccc(Oc2ccccc2)c1,0.442,-0.171 (inactive),0.0793,-0.161,0.144,1.14,0.229,1.05,-0.0086,0.707
CO[C@H]1COC(=O)[C@H](C)COC(=O)CC=C[C@@H](C)[C@H](OC)COC(=O)CC=C[C@@H]1C,-0.991,-0.222 (inactive),-0.132,-0.164,-0.405,-0.602,-0.142,-0.0288,1.4,0.184
COC(=O)[C@@]1(Cc2ccc(F)cc2)[C@@H]2C(=CC(=O)[C@H]2CC(=O)C(=O)N(C)C)CN1C(=O)c1ccccc1,0.979,-1.12 (inactive),0.476,0.308,0.785,3.01,0.663,1.21,0.13,1.16
CCN1C(=O)[C@H]2[C@H]3[C@H](O)[C@H](O)CC(=NOCc4ccccc4)[C@@H]3CC[C@H]2C1=O,-0.0633,1.92 (inactive),0.302,-0.186,0.0453,0.37,1.74,0.598,0.589,0.7
C[C@@H]1CCC2C(=O)N(Cc3ccccc3)C[C@@H](O)CN2[C@H]1c1ccc(Br)cc1 (stereo not given in full),0.33,0.0923 (inactive),-0.0362,-0.176,0.375,0.669,-0.0066,0.621,0.374,0.646
CCCCC(=C=CC[C@H](O)c1ccccc1OCCO)C[C@H](O)COCc1ccccc1,0.355,2.26 (inactive),-0.0362,-0.147,0.669,0.0513,1.27,-0.0664,-0.632,0.874
CCc1cc2c(nc1CC)CCN(CCC(C)=NO[C@@H](C)c1cc(-c3c(C)cc(C)cc3C)no1)C2,0.417,-0.128 (inactive),-0.146,-0.0649,-0.195,0.778,-0.126,0.353,-0.121,0.765
C#CCCCON=C1C[C@@H](O)[C@@H](O)[C@@H]2[C@@H]3C(=O)N(c4cccc(Oc5ccccc5)c4)C(=O)[C@@H]3CC[C@@H]12,0.487,0.154 (inactive),-0.0311,-0.244,0.256,1.77,-0.164,1.32,-0.0255,0.884
CCc1cc2c(nc1CC)CCN(CCC(C)=NOC(C)CN1CCCc3nc(C)c(C)cc31)C2 (stereo not given),0.263,1.74 (inactive),0.724,0.271,0.461,1.18,0.0412,1.29,0.726,0.952
CC(=O)OC[C@H]1O[C@H](CCON=C(C)CCC(=O)OC[C@H]2O[C@H](C#Cc3ccccc3)C=C[C@@H]2Oc2ccc(C)cc2)C=C[C@@H]1OC(C)=O,0.208,0.131 (inactive),0.0322,-0.204,-0.085,0.1,0.448,0.287,0.401,0.194
CC(C)CON=C1C[C@@H](O)[C@@H](O)[C@@H]2[C@@H]3C(=O)N(C[C@@H]4CCCO4)C(=O)[C@@H]3CC[C@H]12,-0.3,-0.311 (inactive),-0.101,-0.0659,0.0765,0.737,-0.193,0.697,-0.0163,0.12
O=C1O[C@@H](c2ccccc2)[C@@H](c2ccccc2)N2[C@@H](c3ccc(OCCO)cc3)[C@]3(C(=O)Nc4ccc(C#CCCO)cc43)[C@@H](C(=O)N3CCCCCCC3)[C@H]12,0.259,7.58 (inactive),1.66,0.745,0.896,3.6,1.02,1.3,1.25,1.15
COC(=O)C1=C(C)[C@@H](O)[C@@H](C)[C@H](c2c(OC)c(OC)c(C)c(OC)c2OC)O1,0.529,-0.461 (inactive),-0.0615,-0.14,0.298,0.206,-0.064,-0.441,0.336,0.484
CCOc1ccc(N2C(=O)/C(=C/C=C/c3ccccc3OC)S(=O)(=O)C2c2cccc([N+](=O)[O-])c2)cc1 (stereo not given),0.382,-0.327 (inactive),0.0762,-0.0793,-0.138,0.13,0.32,-0.319,0.198,0.133
CC(C)CON=C1C[C@@H](O)[C@@H](O)[C@@H]2[C@@H]3C(=O)N([C@@H](C)c4ccccc4)C(=O)[C@@H]3CC[C@H]12,0.663,0.0312 (inactive),0.0297,-0.0959,0.378,0.754,-0.0211,1.29,0.315,1.07
COC(=O)[C@H](C)NC(=O)CCC1CC(OC(=O)NCc2ccc3c(c2)OCO3)CC2(CCCC(COC(=O)NCCOc3ccccc3)O2)O1 (stereo not given in full),0.469,0.794 (inactive),0.14,-0.0889,0.356,0.508,0.114,1.3,0.344,0.906
C=C(/C(=C/C[C@H](OC(=O)c1ccncc1)c1ccc(OCCO)cc1)c1cnc2ccccc2c1)C(C)C,0.139,0.184 (inactive),0.173,-0.118,0.946,0.118,0.62,1.32,1.14,1.16
CC(C)OC(=O)C=C1C[C@@H](c2ccc(C#N)cc2)O[C@@H](c2ccc(C#N)cc2)O1,0.992,0.914 (inactive),0.725,0.0186,0.693,3.07,0.148,1.32,-0.595,1.15
COc1ccc([Si](C)(C)[C@H]2[C@H](CCO)O[C@@]3(C(=O)N(Cc4cccc(NC(=O)[C@H](C)O)c4)c4ccccc43)[C@@H]2C)cc1,0.564,1.49 (inactive),0.0306,-0.13,0.395,1.55,0.335,1.27,0.189,1.11
CC(C)CON=C1[C@H]2CCn3c(=O)n(-c4ccccc4)c(=O)n3[C@H]2[C@H](O)[C@@H]2O[C@H]12,0.348,0.131 (inactive),-0.0193,0.0145,-0.0152,-0.497,-0.544,-0.589,0.762,0.0834
COC(=O)C1(C)C=C2C(=C(c3ccccc3)C(=O)C2C)CN1 (stereo not given),0.226,-0.107 (inactive),-0.128,0.0633,0.479,0.895,-0.368,-0.999,-0.368,-1.06
